“And” between values parts separate entries of the source, which are not always exact repeats. Equal entries are not always repeated. Hit rate of the full screen: of about 340,000 compounds, about 1,000 (0.29%) were called active. No stated cut-off is given here; in the data, inconclusive means inhibition above about 29% without an active follow-up result; inactive means below that. The list is a sample of the results. Measured potencies and affinities stand elsewhere.

The test has as its target Genome polyprotein (Dengue virus type 2 (strain 16681-PDK53)) (UniProt P29991). In words: Dengue-2 NS5 methyltransferase inhibitors, primary screen, biochemical, confirmation dose response (AID 588689). The note with it: Dengue-2 NS5 methyltransferase capping enzyme assay, at 25 µM, stronger effect = higher value.
Where [1] appears, read: measured here: pilot screen replicate inhibition.

One may read the inhibition as the drop in the measured response relative to a control, in per cent. Regarding `Cc1ccc(S(=O)(=O)NCCC(=O)OCC(=O)N(Cc2ccccc2)C(C)(C)C)cc1`, the inhibition is 7.2% (inactive).
The same measure, in the same setting: with `CC1(C)CC2CC(C)(CN2C(=O)COC(=O)c2cccc([N+](=O)[O-])c2)C1` (stereo not given) the figure was 6.17% (inactive); with `CC(C(=O)Nc1ccccc1F)N1C(=O)c2ccccc2C1=O` (stereo not given), 4.32% (inactive).
Turning to `CC(C(=O)Nc1ccc2c(c1)OCO2)N(C)CC(=O)Nc1ccc(Cl)cc1` (stereo not given), the inhibition is 2.29% (inactive).
Take `Cc1ccc2c(C(=O)CN3CCCCC3CCO)c(C)[nH]c2c1` (stereo not given): the inhibition was -12.1% (inactive).
For the compound `Cc1ccc(N2CN(Cc3ccco3)CNC2=S)cc1`, the inhibition is -4.68% (inactive).
The same measure, in the same setting: with `CC(OC(=O)C1CC1C)C(=O)Nc1ncc(Cl)cc1Cl` (stereo not given) the figure was -5.81% (inactive).
Take `O=S(=O)(Nc1nc2ccccc2nc1NCc1ccco1)c1ccc(F)cc1`: the inhibition was 21.1% (inactive).
Same read-out and setting: with `O=S(=O)(Nc1nc2ccccc2nc1NCc1ccco1)c1ccccc1` the figure was 26.3% (inactive); with `CCCNC(=O)NC(=O)c1cnccc1C(F)(F)F`, 3.85% (inactive).
On the same count and under the same terms, with `CC1=NOC(=O)/C1=C/c1ccc(O)c(Br)c1` the figure was -9.14% (inactive); with `CC1=NOC(=O)/C1=C/c1ccc(O)c(Cl)c1`, 6.53% (inactive).
Same read-out and setting: with `CCN(CC)c1ccc(/C=C2/C(=O)ON=C2C)cc1` the figure was -145% (inactive); with `CC1=NOC(=O)/C1=C/c1ccc(O)cc1`, 33.3% (inactive); with `CCc1nc(SCC(=O)NCCc2ccccc2)n[nH]1`, 0% (inactive).
For the compound `CCCC(c1nnnn1C(C)(C)CC)N1CCN(C(=O)c2ccco2)CC1` (stereo not given), the inhibition was 3.16% (inactive).
Consider `O=C(c1cccc(S(=O)(=O)Nc2ccc(Br)cc2)c1)N1CCCC1`, for which the inhibition is -8.06% (inactive).
In the case of `COc1ccc(S(N)(=O)=O)cc1C(=O)NNC(=O)c1cccc(S(=O)(=O)N2CCOCC2)c1`, the inhibition was 3.75% (inactive).
Regarding `Cc1ccc(C)c(S(=O)(=O)N2CCCC2CNC(=O)C(=O)NCc2ccco2)c1` (stereo not given), the inhibition is 0% (inactive).
The same measure, in the same setting: under `O=C(CN1CCC(c2nc3ccccc3s2)CC1)N1CCCCC1` stands -11.7% (inactive); under `O=C1C=CC(=O)N1c1ccccc1N1C(=O)C=CC1=O`, 5.05% (inactive); under `O=C1c2ccccc2C(=O)N1N(c1ccccc1)c1ccccc1`, 0% (inactive).
The same measure, in the same setting: under `NC(=O)c1ccc(NCCCN2CCOCC2)c([N+](=O)[O-])c1` stands -4.51% (inactive).
Consider `CC(=O)N1CCN(c2nc(N)c(C#N)c(CC#N)c2C#N)CC1`, for which the inhibition is -8.51% (inactive).
On the same count and under the same terms, under `COc1ccc(S(=O)(=O)N2CCOCC2)cc1NC(=O)COC(=O)C1CC1C` (stereo not given) stands -7.51% (inactive); under `CC1=NN(c2ccccc2)C(=O)C1N=Nc1ccc(S(N)(=O)=O)cc1` (stereo not given), -3.93% (inactive).
Same read-out and setting: under `CCCCc1nc2ccc(S(=O)(=O)O)cc2[nH]1` stands -2.87% (inactive); under `CCN(CC)CCNC(=O)Cn1c(=O)c2cccn2c2ccc(F)cc21`, -0.65% (inactive).
Same read-out and setting: with `O=C(CNC(=O)c1ccc(Br)o1)NNC(=O)COc1ccccc1Cl` the figure was 1.1% (inactive); with `COc1ccc2c(c1)-c1nc(/N=C/c3ccccc3O)sc1CC2`, 29.6% (inactive).
For `COc1ccc2c(c1)-c1nc(/N=C/c3ccc(O)c(OC)c3)sc1CC2`, the inhibition was 27.5% (inactive).
Regarding `Oc1c(CN2CCOCC2)ccc(CN2CCOCC2)c1O`, the inhibition was 25.3% (inactive).
Same read-out and setting: under `Oc1c(CN2CCOCC2)cc(CN2CCOCC2)c(O)c1CN1CCOCC1` stands 20.2% (inactive).
`C=CC(n1cncn1)C(O)(c1ccccc1)c1ccccc1` (stereo not given): the inhibition is -1.2% (inactive).
The same measure, in the same setting: under `CCc1ccc(S(=O)(=O)/N=C2\C=C(Nc3cccc(C(=O)O)c3)C(=O)c3ccccc32)cc1` stands 5.86% (inactive); under `Cc1ccc(NC2=C/C(=N/S(=O)(=O)c3cccs3)c3ccccc3C2=O)cc1C`, 1.44% (inactive).
On the same count and under the same terms, under `O=C1C(Nc2ccccc2)=C/C(=N/S(=O)(=O)c2cccs2)c2ccccc21` stands 0% (inactive); under `O=C1C(Nc2ccc(O)cc2)=C/C(=N/S(=O)(=O)c2cccs2)c2ccccc21`, 22.4% (inactive); under `Cc1ccc(S(=O)(=O)/N=C2\C=C(Nc3cccc(C(=O)O)c3)C(=O)c3ccccc32)cc1`, 9.52% (inactive).
Take `Cc1ccc(S(=O)(=O)/N=C2\C=C(Nc3cccc(C(=O)O)c3)C(=O)c3ccccc32)c(C)c1`: the inhibition is 13.2% (inactive).
Take `CCc1ccc(S(=O)(=O)/N=C2\C=C(Nc3ccc(C(=O)O)cc3)C(=O)c3ccccc32)cc1`: the inhibition is 26.1% (inactive).
The same measure, in the same setting: with `COC(=O)c1ccccc1NC1=C/C(=N\S(=O)(=O)c2cccs2)c2ccccc2C1=O` the figure was 7.26% (inactive) and 0.39% (inactive).
Same read-out and setting: under `CCOC(=O)C1(CC2CCCCO2)CCN(Cc2c(C)cc(C)cc2-n2cccn2)CC1` (stereo not given) stands -10.8% (inactive); under `COc1ccc(S(=O)(=O)N2CCCCC2)cc1NC(=O)COC(=O)c1ccco1`, -2.61% (inactive).
Still for that read-out and setting: with `O=C(Nc1ccc(F)cc1)OCCOc1ccc([N+](=O)[O-])cc1` the figure was -1.94% (inactive); with `CC(C)(C)OC(=O)COc1cc(F)ccc1[N+](=O)[O-]`, -8.99% (inactive).
Take `Cc1cc(NC(=O)C2C3C(=O)N(CCC(C)C)C(C(=O)NCc4ccccc4)C34C=CC2(C)O4)no1` (stereo not given): the inhibition was -10.5% (inactive).
On to `Cc1ccc(C(C)C)c(OCC(=O)NCC(c2cccs2)N2CCOCC2)c1` (stereo not given), for which the inhibition is 0.74% (inactive).
For the compound `Cc1ccc(-n2c(-c3ccc(Cl)cc3Cl)n[nH]c2=S)cc1`, the inhibition was -16.5% (inactive). Under setting [1], the inhibition is -6.44%.
As to `COc1ccc(NS(=O)(=O)c2csc(C(=O)N3CCCC3)c2)c(OC)c1`, the inhibition was -6.24% (inactive).
On the same count and under the same terms, under `O=C(COC(=O)Cc1n[nH]c(=O)c2ccccc12)NNC(=O)c1ccc(Br)cc1` stands -4.04% (inactive); under `CCC(=O)Nn1c(C)nnc1C`, -2.7% (inactive); under `Cc1ccc(S(=O)(=O)N2[C@@H](c3ccc(Cl)cc3)C(C(=O)O)=CC[C@H]2c2ccc(Cl)c(Cl)c2)cc1`, 27.3% (inactive).
Take `CCc1ccc([C@@H]2CC=C(C(=O)O)[C@H](c3ccc(Br)cc3)N2S(=O)(=O)c2ccc(C)cc2)cc1`: the inhibition is 25.8% (inactive). Under setting [1], the inhibition stood at 10.7%.
For `Cc1ccc(S(=O)(=O)N2[C@@H](c3ccc(C(C)(C)C)cc3)C(C(=O)O)=CC[C@H]2c2ccc(Cl)c(Cl)c2)cc1`, the inhibition was 9.77% (inactive).
With `Cc1ccc([C@H]2C(C(=O)O)=CC[C@@H](c3ccc(C)cc3)N2S(=O)(=O)c2ccc(C)cc2)cc1`, the inhibition was 5.29% (inactive). Moreover, the inhibition under setting [1] is -0.615%.
`Cc1ccc(S(=O)(=O)N2[C@@H](c3ccccc3)C(C(=O)O)=CC[C@H]2c2ccc(Cl)c(Cl)c2)cc1`: the inhibition was 10.4% (inactive).
In the case of `Cc1ccc(S(=O)(=O)N2[C@@H](c3ccc(Cl)cc3)C(C(=O)O)=C[C@H]2CC2CCCC2)cc1`, the inhibition is 19.2% (inactive). Also, the inhibition under setting [1] turned out to be 4.89%.
For `Cc1ccc(S(=O)(=O)N2[C@@H](c3ccc(Br)cc3)C(C(=O)O)=CC[C@H]2c2cccc(Cl)c2)cc1`, in that order: -1.32% (inactive) and 1.82%.
Regarding `Cc1ccc([C@H]2C(C(=O)O)=C[C@@H](CC3CCCC3)N2S(=O)(=O)c2ccc(C)cc2)cc1`, the inhibition is 20.2% (inactive).

(Values after PubChem BioAssay AID588689 (Southern Research Specialized Biocontainment Screening …, 2011).)
